Measurements as given in PubChem BioAssay (NCATS).
“And” between values parts separate entries of the source, which are not always exact repeats. Equal values may be shown once. Records with an inconclusive call do not appear. Entries that show only a call come without a potency. Where a structure was tested more than once in an assay, its records may differ in their call. The source made the active and inactive calls. Unless noted, calls come from the whole dose curve; as a rule, active = well fitted curve in the direction sought with a large enough effect; inconclusive = small, poorly fitted or top-dose-only effect, or another doubt; inactive = no such curve, though single readings can be large; an effect the other way counts as inactive or inconclusive.

What was measured:
[1] = qHTS for Inhibitors of Plasmodium falciparum (DD2) proliferation (AID 504314); note: potency is the fitted concentration of half-maximal effect;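 for activity, negative = inhibition: parasite DNA measured by SYBR Green fluorescence after red cell lysis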
Outline: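 Quantitative HTS growth inhibition: SYBR Green I binding to parasite DNA after 72 h drug exposure of infected erythrocytes (0.3% parasitemia, 2.5% hematocrit). Signals normalized per plate to inhibitor and vehicle wells.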

[2] = qHTS for Inhibitors of Plasmodium falciparum (GB4) proliferation (AID 504315); note: nearly all actives have a fitted effect of over 50% in size; note: potency is the fitted concentration of half-maximal effect
Outline: (§1)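 Erythrocytes infected with P. falciparum line (0.3% parasitemia, 2.5% hematocrit final) incubated with compounds 72 h at 37 °C, 5% CO2; SYBR Green lysis buffer added, fluorescence read next day. Normalized to 0.29 uM artemisinin and DMSO.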

[3] = qHTS for Inhibitors of Plasmodium falciparum (7G8) proliferation (AID 504316); note: nearly all actives have a fitted effect of over 65% in size; note: potency is the fitted concentration of half-maximal effect
Outline: as §1

[4] = qHTS for Inhibitors of Plasmodium falciparum (HB3) proliferation (AID 504318); note: nearly all actives have a fitted effect of over 60% in size; note: potency is the fitted concentration of half-maximal effect
Outline: as §1

[5] = qHTS for Inhibitors of Plasmodium falciparum (CP250) proliferation (AID 504320); note: potency is the fitted concentration of half-maximal effect
Outline: as §1

[6] = target: Atrial natriuretic peptide receptor 1 (Homo sapiens) (UniProt P16066); experiment: Natriuretic polypeptide receptor (hNpr1) antagonism - Pilot CMLD screen (AID 1347052; calls by dose curve;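 note: HEK293 cells with hNpr1 stimulated by hNppA peptide at 0.1 nM; cGMP level read as GloSensor luciferase luminescence after agonist stimulation; series mostly up to about 9.2 µM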)
Sequence of Atrial natriuretic peptide receptor 1 (Homo sapiens) (P16066 whole entry, looked up): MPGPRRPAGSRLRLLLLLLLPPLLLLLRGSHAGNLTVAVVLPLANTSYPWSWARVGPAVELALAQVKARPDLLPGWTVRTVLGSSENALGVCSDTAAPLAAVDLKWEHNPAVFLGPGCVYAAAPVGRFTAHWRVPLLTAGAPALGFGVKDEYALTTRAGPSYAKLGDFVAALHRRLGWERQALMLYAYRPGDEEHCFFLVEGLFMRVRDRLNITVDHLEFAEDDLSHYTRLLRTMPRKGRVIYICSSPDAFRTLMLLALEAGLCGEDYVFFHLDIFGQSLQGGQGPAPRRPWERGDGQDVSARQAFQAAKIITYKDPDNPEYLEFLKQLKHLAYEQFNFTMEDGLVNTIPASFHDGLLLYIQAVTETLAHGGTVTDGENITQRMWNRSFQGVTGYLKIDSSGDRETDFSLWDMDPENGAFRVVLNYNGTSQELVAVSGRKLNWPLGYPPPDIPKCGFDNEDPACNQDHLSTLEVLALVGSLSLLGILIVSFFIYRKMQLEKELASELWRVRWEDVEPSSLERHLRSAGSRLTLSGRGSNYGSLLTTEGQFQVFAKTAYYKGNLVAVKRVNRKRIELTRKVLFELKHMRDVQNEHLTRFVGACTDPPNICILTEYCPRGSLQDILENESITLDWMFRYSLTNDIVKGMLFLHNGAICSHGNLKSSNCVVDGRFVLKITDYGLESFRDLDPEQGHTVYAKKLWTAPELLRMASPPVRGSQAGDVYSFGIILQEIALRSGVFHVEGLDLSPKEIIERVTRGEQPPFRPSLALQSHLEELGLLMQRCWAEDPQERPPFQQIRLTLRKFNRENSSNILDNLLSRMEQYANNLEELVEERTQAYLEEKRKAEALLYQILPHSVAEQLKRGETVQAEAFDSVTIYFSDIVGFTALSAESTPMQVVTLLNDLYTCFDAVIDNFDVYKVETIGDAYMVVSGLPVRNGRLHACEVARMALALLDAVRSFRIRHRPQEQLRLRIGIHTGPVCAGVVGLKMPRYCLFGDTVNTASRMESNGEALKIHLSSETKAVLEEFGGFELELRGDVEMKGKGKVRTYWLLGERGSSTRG

Compound | Potency [1] | Potency [2] | Potency [3] | Potency [4] | Potency [5] | Potency [6] | activity, negative = inhibition [1]
C=C(C)C(=O)C=CCCCC=CC(=O)OCC | inactive | inactive | inactive | inactive | inactive | inactive | 
COc1ccc(COC(=O)NN=C2C[C@@H](O)[C@@H](O)[C@@H]3[C@H]4C(=O)N(C5CCCCC5)C(=O)[C@@H]4CC[C@H]23)cc1 | inactive | inactive | inactive | inactive | inactive | inactive | 
COCC=CC1=CC2=CC(=O)C(C)(OC(=O)c3cnc4ccccc4n3)C(=O)C2=CN1Cc1ccc(OC)cc1 (stereo not given) | inactive | inactive | inactive | inactive | inactive | inactive | 
CCN1C(=O)N(C)C(c2ccccc2)C(C(=O)OC)=C1C (stereo not given) | inactive | inactive | inactive | inactive | inactive | inactive | 
C#CCCCON=C1C[C@@H](O)[C@H](O)[C@H]2[C@@H]3C(=O)N(c4cccc(Oc5ccccc5)c4)C(=O)[C@@H]3CC[C@@H]12 | inactive | inactive | inactive | inactive | inactive | inactive | 
COc1ccc2c(c1)O[C@H](c1ccc3c(c1)OCO3)[C@@H](OC(=O)Nc1cc(OC)c(OC)c(OC)c1)C2=O | inactive | inactive | inactive | inactive | inactive | inactive | 
C[C@H]1[C@H](N=[N+]=[N-])[C@H](O)CCO[C@@H]1c1ccccc1 | inactive | inactive | inactive | inactive | inactive | inactive | 
COC(=O)N[C@@H](C=Cc1ccco1)[C@]1(C(=O)OC)CCCC1=O | inactive | inactive | inactive | inactive | inactive | inactive | 
CCN1C(=O)[C@@H]2[C@H]3[C@H](O)[C@H](O)CC(=NOCC[C@@H]4C=C[C@H](OC(C)=O)[C@@H](COC(C)=O)O4)[C@@H]3CC[C@H]2C1=O | inactive | inactive | inactive | inactive | inactive | inactive | 
OC[C@H]1O[C@H](C#Cc2ccccc2)C=C[C@H]1O | inactive | inactive | inactive | inactive | inactive | inactive | 
CC(C)(C)OC(=O)NCCCC1=CC2=CC(=O)C(C)(O)C(=O)C2=CO1 (stereo not given) | inactive | inactive | inactive | inactive | inactive | inactive | 
CCCCc1nc2c(c3c1C[C@H](C)OC3)CN(C(=O)Cc1cccs1)CC2 | inactive | inactive | inactive | inactive | inactive | inactive | 
CCCCc1cc2c(cn1)=C(OC(=O)C1CCCC1)C(C)(OC(=O)CC)C(=O)C=2 (stereo not given) |  | 1.9 µM (active) | 1.51 µM (active) and 1.69 µM (active) | inactive | inactive | inactive | 0.367% [at 1.12 µM] (inactive)
COc1ccc(NC(=O)N2CCc3nc(-c4ccccc4)c4c(c3C2)CO[C@@H](C)C4)cc1 | inactive | inactive | inactive | inactive | inactive | inactive | 
CCOC(=O)CN1C(=O)N[C@@H](c2cccc(C(F)(F)F)c2)[C@H](C(C)=O)[C@H]1C | inactive | inactive | inactive | inactive | inactive | inactive | 
O=C(NN=C1C[C@@H](O)[C@H](O)[C@H]2[C@@H]3C(=O)N(C4CCCCC4)C(=O)[C@@H]3CC[C@H]12)OCc1ccccc1 | inactive | inactive | inactive | inactive | inactive | inactive | 
COc1ccc2c(c1)C(=O)[C@H](OC(=O)Nc1ccc(OC(F)F)cc1)[C@@H](c1ccc(OC)c(Br)c1)O2 | inactive | inactive | inactive | inactive | inactive | inactive | 
COc1cccc([C@@H]2Oc3ccc(Br)cc3C(=O)[C@@H]2OC(=O)N[C@H](C)C2CCCCC2)c1 | inactive | inactive | inactive | inactive | inactive | inactive | 
CC(=O)C1=C(C)N(Cc2ccccc2)C(=O)NC1c1cccs1 (stereo not given) | inactive | inactive | inactive | inactive | inactive | inactive | 
CC(=O)OC[C@H]1O[C@H](C#Cc2ccccc2)C=C[C@H]1O | inactive | inactive | inactive | inactive | inactive | inactive | 
FC(F)(F)c1cc(NC(=S)NC(c2ccccc2)c2ccccc2)cc(C(F)(F)F)c1 | 1.34 µM (active) and inactive | 1.51 µM (active) and inactive | 536 nM (active) and inactive | 757 nM (active) and inactive | 1.2 µM (active) and inactive | inactive | 
CC1=CC[C@@H](COc2ccccc2)O[C@@]2(C1)C(=O)Nc1cccc(Br)c12 | inactive | inactive | inactive | inactive | inactive | inactive | 
COCC=CC1=CC2=CC(=O)C(C)(OC(=O)c3cnc4ccccc4n3)C(=O)C2=CN1C1CC1 (stereo not given) | inactive | inactive | inactive | inactive | inactive | inactive | 
COC(=O)N[C@H](C(C(=O)OC)=C(C)NCc1ccccc1)c1cccs1 | inactive | inactive | inactive | inactive | inactive | inactive | 
COc1ccc(COC(=O)NN=C2C[C@@H](O)[C@@H](O)[C@@H]3[C@H]4C(=O)N(c5ccc(F)cc5F)C(=O)[C@@H]4CC[C@H]23)cc1 | inactive | inactive | inactive | inactive | inactive | inactive | 

Compound | Potency [1] | Potency [2] | Potency [3] | Potency [4] | Potency [5] | Potency [6] | activity, negative = inhibition [1]
C=CC1(O)C(OC)=CC2C(=O)C1C(c1ccccc1)C2C (stereo not given) | inactive | inactive | inactive | inactive | inactive | inactive | 
C=CC1=C2C=C(C3CC3)N(C(CO)CO)C=C2C(=O)C(C)(OC(=O)c2ccco2)C1=O (stereo not given) | inactive | inactive | inactive | inactive | inactive | inactive | 
CCOC(=O)C1=CN(CCc2cn(Cc3ccccc3)nn2)C(=O)NC1c1ccccc1 (stereo not given) | inactive | inactive | inactive | inactive | inactive | inactive | 
COCC1=Cc2cc3c(cc2C(C(C(=O)OC)C(=O)OC)N1C(=O)OC)OCO3 (stereo not given) | inactive | inactive | inactive | inactive | inactive | inactive | 
CC=CCCN1C=C(C(C)=O)C(c2ccccc2)NC1=O (stereo not given) | inactive | inactive | inactive | inactive | inactive | inactive | 
COC(=O)CCCC1=CC2=CC(=O)C(C)(OC(=O)c3cccs3)C(=O)C2=CN1CCN1CCOCC1 (stereo not given) | inactive | inactive | inactive | inactive | inactive | inactive | 
C=CCOC(=O)N[C@@H](c1cccc(OC)c1)[C@@H](C)C=CCC(=O)O | inactive | inactive | inactive | inactive | inactive | inactive | 
CCOC(=O)CN1C(=O)[C@]2(OCCC=C[C@@H]2C)c2c(Br)cccc21 | inactive | inactive | inactive | inactive | inactive | inactive | 
COC(=O)N[C@@H](c1cccc(F)c1)C(C(C)=O)C(=O)OC (stereo not given in full) | inactive | inactive | inactive | inactive | inactive | inactive | 
COCCN1C=C2C(=O)C(C)(OC(=O)C3CCCC3)C(=O)C=C2C=C1c1ccsc1 (stereo not given) | inactive | inactive | inactive | inactive | inactive | inactive | 
COC(=O)CCC(=O)OC1(C)C(=O)C=C2C=C(C3CC3)N(Cc3ccc4c(c3)OCO4)C=C2C1=O (stereo not given) |  | inactive | inactive | inactive | inactive | inactive | -0.0348% [at 1.12 µM] (inactive)
C=CC[C@@](C(C)=O)(C(=O)OC)[C@@H](NC(=O)OC)c1ccccc1 | inactive | inactive | inactive | inactive | inactive | inactive | 
C[C@@H]1C=CCCO[C@]12C(=O)N(CC1CC1)c1ccccc12 | inactive | inactive | inactive | inactive | inactive | inactive | 
CCOC(=O)N1C2=NC(C(=O)OC)=C(C(=O)OC)[C@@H]3N(C)c4ccccc4[C@]23C[C@H]1C(=O)OC | inactive | inactive | inactive | inactive | inactive | inactive | 
O=C1Nc2cccc(Br)c2[C@@]12O[C@H](COc1ccccc1)CC1=CCCC12 (stereo not given in full) | inactive | inactive | inactive | inactive | inactive | inactive | 
CCCCC1=CC2=CC(=O)C(C)(OC(=O)c3cnc4ccccc4n3)C(=O)C2=CO1 (stereo not given) | inactive | inactive | inactive | inactive | inactive | inactive | 
COC(=O)N1C(c2ccccc2)=Cc2ccccc2C1CC(C)=O (stereo not given) | inactive | inactive | inactive | inactive | inactive | inactive | 
C=CCCN1C(=O)NC(c2ccccc2)C(C(=O)OC)=C1C (stereo not given) | inactive | inactive | inactive | inactive | inactive | inactive | 
CC1(C)O[C@@H](C(O)(c2cc(C(F)(F)F)cc(C(F)(F)F)c2)c2cc(C(F)(F)F)cc(C(F)(F)F)c2)[C@H](C(O)(c2cc(C(F)(F)F)cc(C(F)(F)F)c2)c2cc(C(F)(F)F)cc(C(F)(F)F)c2)O1 | inactive | inactive | inactive | inactive | inactive | inactive | 
COC(=O)C1=C(C)N(Cc2ccccc2)C(=S)NC1c1ccc(Br)cc1 (stereo not given) | inactive | inactive | inactive | inactive | inactive | inactive | 
C=CCN1C(=O)CC[C@@]23C1=NC(C(=O)OC)=C(C(=O)OC)[C@@H]2N(C)c1ccccc13 | inactive | inactive | inactive | inactive | inactive | inactive | 
CCOC(=O)CN1C(=O)[C@]2(OCCC=C[C@@H]2C)c2ccccc21 | inactive | inactive | inactive | inactive | inactive | inactive | 
C=CC[C@](C)(Nc1ccc(OC)cc1)C(=O)OCC | inactive | inactive | inactive | inactive | inactive | inactive | 
COCCN1C(=O)NC(CCc2ccccc2)C(C(C)=O)=C1C (stereo not given) | inactive | inactive | inactive | inactive | inactive | inactive | 
COCCN1C(=O)C2=C(C1=O)C1N(C)c3ccccc3[C@@]13C[C@@H](CO)N=C3N2 (stereo not given in full) | inactive | inactive | inactive | inactive | inactive | inactive | 
